From PubChem BioAssay
MITF primary: inhibitors of human MITF | O75030 | AlphaScreen MITF homodimerization, bead proximity signal | inhibition, % at 2.6 µM | 0.91% of 650,000 active | AID 1259374; in the data active = inhibition above about 50%
Target sequence (O75030 whole entry, looked up): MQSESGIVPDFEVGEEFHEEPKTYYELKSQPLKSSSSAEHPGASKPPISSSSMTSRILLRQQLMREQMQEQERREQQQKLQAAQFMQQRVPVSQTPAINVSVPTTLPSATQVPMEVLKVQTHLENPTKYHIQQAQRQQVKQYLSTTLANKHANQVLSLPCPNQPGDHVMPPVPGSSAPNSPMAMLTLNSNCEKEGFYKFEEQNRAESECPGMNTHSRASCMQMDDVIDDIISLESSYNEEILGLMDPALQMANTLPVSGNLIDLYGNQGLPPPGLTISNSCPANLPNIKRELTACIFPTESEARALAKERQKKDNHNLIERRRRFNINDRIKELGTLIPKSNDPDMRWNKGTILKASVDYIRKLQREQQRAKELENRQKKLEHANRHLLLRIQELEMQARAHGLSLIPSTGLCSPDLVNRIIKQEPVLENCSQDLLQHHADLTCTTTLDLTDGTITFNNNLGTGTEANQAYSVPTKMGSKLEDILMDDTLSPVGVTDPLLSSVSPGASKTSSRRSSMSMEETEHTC
FBW7 activator: human FBW7 E3 ligase activation, primary screen. Q969H0. AlphaScreen FBW7–phospho-cyclin E peptide binding, activator screen. normalized activity (activation), % at 26.1 µM. 0.13% of 650,000 active. AID 1259310; in the data active = normalized activity above about 1.9%;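 note: purified mutant Fbw7 with reduced substrate affinity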
GPR151 activ: activates the human receptor GPR151; Q8TDV0; PathHunter beta-arrestin GPR151 cells, luminescence; activation, % at 11.2 µM; 1% of 650,000 active; in the data active = activation above about 4.9%
TEAD-YAP inh: TEAD-YAP interaction inhibition; HEK-TIYL cells, TEAD-Gal4/YAP UAS-luciferase luminescence; inhibition, % at 9.12 µM; 1.4% of 640,000 active; in the data active = inhibition above about 32%
Hits are given with their value; - = inactive. This is a sample that favours compounds with a hit; in the whole collection about 3.5% have one here.

SMILES | MITF primary | FBW7 activator | GPR151 activ | TEAD-YAP inh
O=C(COc1ccc(Cl)cc1)N/N=C/c1ccc(C(=O)O)cc1 | - | - | - | -
CCN(CC)c1nc(Nc2ccc3c(c2)OCO3)nc(Nc2ccncn2)n1 | - | 4.0 | - | -
COc1cccc(NC(=O)Cn2c(C)cc(=O)c3ccccc32)c1 | - | - | - | 54
CCOc1ccc(C(=S)N2CCCC2)cc1 | - | - | - | -
COc1ccc2cc(-c3nc4ccccc4[nH]3)c(=Nc3cccc(C(F)(F)F)c3)oc2c1 | - | - | - | 71.8
Nc1ccn([C@@H]2O[C@H](CO)[C@@H](O)C2O)c(=O)n1 (some centres not stated) | - | - | - | -
CCOc1ccc(N(/C=C2\Sc3ccccc3C2=O)C(=O)c2cccc(Cl)c2)cc1 | - | - | - | 45
COc1ccc(CN2C[C@@H]3C[C@@H](c4cccc5nonc45)N4CCC[C@@]34C2=O)cc1 | - | - | - | -
CCOc1c(C)cc(-c2ncccc2O)cc1C | - | - | - | -
CC1CCN(Cc2cc(Cn3ccnc3)c3cccnc3c2O)CC1 | 110 | - | - | 39
COCC(C)NC(=O)C1CC(c2ccccc2O)=NO1 (configuration not stated) | - | - | - | -
COc1cc(C(=O)N2N=C(C3CC3)CC2(O)C(F)(F)F)cc(OC)c1OC (configuration not stated) | - | - | - | -
CC(=O)Nc1cccc(-c2nc(-c3ccccc3)nc3ccccc23)c1 | - | 1.9 | - | -
CN(C)c1ccc(-c2ccc(OC3CCN(c4ncccn4)CC3)cc2)cn1 | - | - | - | 48
COc1ccc(C(=O)c2oc3ccc(N)cc3c2C)cc1 | - | - | - | 52
O=C(Nc1ccc(-c2ccccc2)cc1)c1ccccc1O | - | - | - | -
CCOC(=O)C1(CCCc2ccccc2)CCN(C(=O)CCn2cnnn2)CC1 | - | - | - | -
COCCCn1c(=O)[nH]c2nc(-c3ccc(OC)cc3)cnc21 | - | - | - | -
N#Cc1c(/N=C\c2ccc(O)cc2O)sc2c1CCCC2 | - | - | - | -
CS(=O)(=O)N1CCN(Cc2ccco2)CC1 | - | - | - | -
Fc1cc(-c2nc(Nc3ccc(-n4cnc(N5CCOCC5)n4)cc3)ncc2F)cc(N2CCOCC2)c1 | - | - | - | -
CCOC(=O)CCC(=O)Nc1c(C(=O)Nc2cccc(OC)c2)oc2ccccc12 | - | - | - | -
COc1cc(NC(=O)/C=C/c2ccco2)ccc1NC(=O)c1ccco1 | - | - | - | -
O=S(=O)(c1ccc(Cl)c(Cl)c1)N1CCc2ccccc21 | - | - | - | -
CCC(=O)c1ccc(OCC(O)CN(CCO)CCO)cc1 (configuration not stated) | - | - | - | -
SMILES | MITF primary | FBW7 activator | GPR151 activ | TEAD-YAP inh
Clc1ccc(SCCN2CCNCC2)cc1 | - | - | - | -
CCCNc1nc(N2CCN(c3ccccn3)CC2)nc2c1ncn2-c1ccccc1 | - | - | - | 40.1
O=c1c(Cl)c(Cl)cnn1-c1ccc(Cl)cc1 | - | - | - | 82
COc1ccc(S(=O)(=O)N2CCSC2c2cc(OC)c(OC)cc2OC)cc1 (configuration not stated) | - | - | - | 43
CCCSc1nnc2c(n1)OC(c1cc(C(C)(C)C)c(O)c(C(C)(C)C)c1)Nc1ccccc1-2 (configuration not stated) | - | - | - | -
FC(F)(F)c1ccc(Cn2cnc3c(Nc4ccc(N5CCOCC5)cc4)nc(NCc4ccc5c(c4)OCO5)nc32)cc1 | - | - | - | -
COc1cc(/C=C(/C#N)C(=O)Nc2cccc(C)c2)cc(Br)c1O | - | - | - | -
Cc1nc2ccccn2c1-c1csc(Nc2ccc(Cl)cc2)n1 | - | - | - | 44
Cc1ccc(-n2nc3ccc(NC(=O)c4ccc(C(C)(C)C)cc4)cc3n2)cc1Cl | - | - | - | -
Cc1ccc(OCC(=O)c2cc(C)n(-c3ccccc3)c2C)c([N+](=O)[O-])n1 | - | - | - | 49.7
COc1ccc(C(=O)N=c2sc3cc(F)ccc3n2C)c(OC)c1 | - | - | - | 55
c1csc(CCNc2ncnc3sc4c(c23)CCC4)c1 | - | - | - | 37
Cc1nccn1CC(=O)N/N=C/c1nc2ccccc2n1C | - | - | - | -
COc1ccc(CC2(CCC(=O)NC(C)c3nc(C)cs3)CCC(=O)N2)cc1OC (configuration not stated) | - | - | - | -
CCOC(=O)/C(=C(/C)NCc1ccccc1)c1c(O)cc(Br)c(O)c1Br | - | - | - | -
COc1ccc(NC(=O)c2sc3nc(N)c(C#N)cc3c2N)cc1 | - | 18.4 | - | -
COc1ccccc1C(NC(C)=O)c1cc([N+](=O)[O-])c2cccnc2c1O (configuration not stated) | 85 | - | - | -
C=CCNC(=S)NNc1nc(Nc2ccccc2)nc(N2CCCCC2)n1 | - | - | - | 33.9
COc1ccc(-c2[nH]nc3c2C(c2ccc(C)cc2)C(C#N)=C(N)O3)cc1 (configuration not stated) | - | - | - | -
COc1cc(NC(=O)COC(=O)c2ccc([N+](=O)[O-])o2)cc(OC)c1 | - | - | - | -
Cc1ccc(N=C(NN)c2ccc3ccccc3n2)cc1 | - | - | - | 92
COC(CN(C)C1=NC(=O)/C(=C\c2ccc(SC)cc2)S1)OC | - | - | - | 42
CNC(=O)c1ccccc1Nc1cc(NC(=O)Cc2ccc(OC)cc2)ncc1C(F)(F)F | - | - | - | 84
CN1CCN(C(c2ccc(N(C)C)cc2)c2nnnn2C2CCCC2)CC1 (configuration not stated) | - | - | - | 51
Cc1ccc(S(=O)(=O)Nc2c(C)cc(O)c(S(=O)(=O)c3ccc(C)cc3)c2C)cc1 | - | - | - | -
SMILES | MITF primary | FBW7 activator | GPR151 activ | TEAD-YAP inh
Cc1ccc(-c2nc3cccnc3s2)cc1NC(=O)C(F)(F)F | - | - | - | 32
c1cc(-n2cnc3c(Nc4ccc(N5CCOCC5)cc4)nc(Nc4ccc(N5CCOCC5)cc4)nc32)cs1 | - | - | - | 34.8
N#Cc1c(-c2ccccc2)cc(-c2ccccc2)nc1SCS(=O)Cc1ccc(Cl)cc1 (configuration not stated) | - | - | - | -
c1cc2[nH]snc2c2nc(C3CC3)nc12 | - | - | - | 37.9
CCC(C)n1c(=O)c2ccccc2n(Cc2nc(-c3ccc(C)cc3)no2)c1=O (configuration not stated) | - | - | - | -
Cn1c(-c2ccc3c(c2)OCO3)cnc1NCc1ccc(F)cc1 | - | - | - | -
O=C(Nc1nc2ccccc2s1)c1ccccc1Cl | - | - | - | 81
CC(=O)N1CCc2c(sc(NC(=O)CCc3ccccc3)c2C#N)C1 | - | - | - | 54
O=C(Nc1ccc(CN2CCOCC2)cc1)c1cnn2ccccc12 | - | - | - | 91.3
